# Experimental data reported in the supplement of paper PMC8728848.
# The full list was thinned out, with the strongest signals kept by preference.
# How the values were obtained:
# Test in all cases: glycan array binding signal (z-score within array); higher = stronger binding
# Conditions in all cases: glycan notation: IUPAC condensed, linker removed
# [1] = biological target: Fuc(a1-2)Gal(b1-4)[Fuc(a1-3)]GlcNAc(b1-3)[Neu5Ac(a2-6)Gal(b1-4)GlcNAc(b1-6)]Gal(b1-4)Glc
# How it was run: (§1)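 The binding signal is a Z-score computed within each array and averaged over linkers. Arrays of the same protein sequence at different concentrations or buffers were also averaged together. Data originate from 3228 arrays in the Consortium for Functional Glycomics database, kept only where the protein sequence was available.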
# [2] = biological target: Fuc(a1-2)[Gal(a1-3)]Gal
# How it was run: as §1
# [3] = biological target: Fuc(a1-2)[GalNAc(a1-3)]Gal(b1-4)GlcNAc(b1-2)Man(a1-3)[Fuc(a1-2)[GalNAc(a1-3)]Gal(b1-4)GlcNAc(b1-2)Man(a1-6)]Man(b1-4)GlcNAc(b1-4)[Fuc(a1-6)]GlcNAc
# How it was run: as §1
# [4] = biological target: Fuc(a1-2)[GalNAc(a1-3)]Gal(b1-4)GlcNAc(b1-3)Gal(b1-4)GlcNAc(b1-3)Gal(b1-4)GlcNAc
# How it was run: as §1
# [5] = biological target: Fuc(a1-2)[GalNAc(a1-3)]Gal(b1-4)[Fuc(a1-3)]GlcNAc(b1-3)GalNAc
# How it was run: as §1
# [6] = biological target: Fuc(b1-3)GlcNAc
# How it was run: as §1
# [7] = biological target: Gal(a1-3)Gal(b1-4)GlcNAc(b1-3)GalNAc
# How it was run: as §1
# [8] = biological target: Gal(a1-6)Glc
# How it was run: as §1
# [9] = biological target: Gal(b1-3)GlcNAc(b1-2)[Gal(b1-3)GlcNAc(b1-6)]Man(a1-6)[Gal(b1-3)GlcNAc(b1-2)Man(a1-3)]Man(b1-4)GlcNAc(b1-4)GlcNAc
# How it was run: as §1
# [10] = biological target: Gal(b1-3)GlcNAc(b1-3)Gal(b1-3)GlcNAc
# How it was run: as §1
# [11] = biological target: Gal(b1-3)[Fuc(a1-4)]GlcNAc
# How it was run: as §1
# [12] = biological target: Gal(b1-3)[Fuc(a1-4)]GlcNAc(b1-3)Gal(b1-3)[Fuc(a1-4)]GlcNAc
# How it was run: as §1
# [13] = biological target: Gal(b1-3)[GlcNAc(b1-6)]GalNAc
# How it was run: as §1
# [14] = biological target: Gal(b1-4)GlcNAc
# How it was run: as §1
# [15] = biological target: Gal(b1-4)GlcNAc(b1-2)Man(a1-3)Man(b1-4)GlcNAc(b1-4)GlcNAc
# How it was run: as §1
# [16] = biological target: Gal(b1-4)GlcNAc(b1-2)[Gal(b1-4)GlcNAc(b1-6)]Man(a1-6)[GlcNAc(b1-4)][Gal(b1-4)GlcNAc(b1-2)Man(a1-3)]Man(b1-4)GlcNAc(b1-4)GlcNAc
# How it was run: as §1
# [17] = biological target: Gal(b1-4)GlcNAc(b1-3)[Fuc(a1-3)GlcNAc(b1-6)]Gal(b1-4)Glc
# How it was run: as §1
# [18] = biological target: Gal(b1-4)GlcNAc(b1-3)[GlcNAc(b1-6)]Gal(b1-4)GlcNAc
# How it was run: as §1
# [19] = biological target: Gal3S6S(b1-4)GlcNAc
# How it was run: as §1
# [20] = biological target: Gal4S(b1-4)GlcNAc
# How it was run: as §1
# [21] = biological target: Gal4S6S(b1-4)GlcNAc
# How it was run: as §1
# [22] = biological target: Gal6S(b1-3)GlcNAc6S
# How it was run: as §1
# [23] = biological target: GalNAc(a1-3)GalNAc(a1-3)Gal(a1-4)Gal(b1-4)GlcNAc
# How it was run: as §1
# [24] = biological target: GalNAc(b1-3)Gal(a1-6)Gal(b1-4)Glc
# How it was run: as §1
# [25] = biological target: GalNAc(b1-4)GlcNAc(b1-2)Man(a1-3)[GalNAc(b1-4)GlcNAc(b1-2)Man(a1-6)]Man(b1-4)GlcNAc(b1-4)GlcNAc
# How it was run: as §1
# [26] = biological target: GalNAc6S(b1-4)GlcNAc
# How it was run: as §1
# [27] = biological target: Glc(a1-4)Glc(a1-4)Glc(a1-4)Glc
# How it was run: as §1
# [28] = biological target: GlcNAc(a1-3)Gal(b1-4)GlcNAc
# How it was run: as §1
# [29] = biological target: GlcNAc(a1-4)Gal(b1-3)GlcNAc
# How it was run: as §1
# [30] = biological target: GlcNAc(a1-4)Gal(b1-4)GlcNAc
# How it was run: as §1
# [31] = biological target: GlcNAc(a1-4)Gal(b1-4)GlcNAc(b1-3)Gal(b1-4)GlcNAc(b1-3)Gal(b1-4)GlcNAc
# How it was run: as §1
# [32] = biological target: GlcNAc(b1-2)Man(a1-3)[GlcNAc(b1-4)][GlcNAc(b1-2)Man(a1-6)]Man(b1-4)GlcNAc(b1-4)[Fuc(a1-6)]GlcNAc
# How it was run: as §1
# [33] = biological target: GlcNAc(b1-2)[GlcNAc(b1-4)]Man(a1-3)[GlcNAc(b1-4)][GlcNAc(b1-2)Man(a1-6)]Man(b1-4)GlcNAc(b1-4)GlcNAc
# How it was run: as §1
# [34] = biological target: GlcNAc(b1-3)Gal(b1-4)GlcNAc(b1-2)[GlcNAc(b1-3)Gal(b1-4)GlcNAc(b1-6)]Man(a1-6)[GlcNAc(b1-3)Gal(b1-4)GlcNAc(b1-2)Man(a1-3)]Man(b1-4)GlcNAc(b1-4)GlcNAc
# How it was run: as §1
# [35] = biological target: GlcNAc(b1-3)Man
# How it was run: as §1
# [36] = biological target: GlcNAc(b1-4)GlcNAc(b1-4)GlcNAc(b1-4)GlcNAc(b1-4)GlcNAc(b1-4)GlcNAc
# How it was run: as §1
# [37] = biological target: GlcNAc(b1-6)Gal(b1-4)GlcNAc
# How it was run: as §1
# [38] = biological target: Man(a1-3)[Man(a1-6)]Man(b1-4)GlcNAc(b1-4)GlcNAc
# How it was run: as §1
# [39] = biological target: Neu5Ac(a2-3)Gal(b1-3)[Fuc(a1-4)]GlcNAc(b1-3)Gal(b1-3)[Fuc(a1-4)]GlcNAc
# How it was run: as §1
# [40] = biological target: Neu5Ac(a2-3)Gal(b1-4)GlcNAc(b1-2)Man(a1-3)[Neu5Ac(a2-3)Gal(b1-4)GlcNAc(b1-2)Man(a1-6)]Man(b1-4)GlcNAc(b1-4)[Fuc(a1-6)]GlcNAc
# How it was run: as §1
# [41] = biological target: Neu5Ac(a2-3)Gal(b1-4)GlcNAc(b1-3)Gal(b1-3)GlcNAc
# How it was run: as §1
# [42] = biological target: Neu5Ac(a2-3)Gal(b1-4)GlcNAc(b1-3)GalNAc
# How it was run: as §1
# [43] = biological target: Neu5Ac(a2-3)Gal(b1-4)GlcNAc(b1-6)GalNAc
# How it was run: as §1
# [44] = biological target: Neu5Ac(a2-3)Gal(b1-4)[Fuc(a1-3)]GlcNAc(b1-3)GalNAc
# How it was run: as §1
# [45] = biological target: Neu5Ac(a2-3)Gal6S(b1-4)GlcNAc
# How it was run: as §1
# [46] = biological target: Neu5Ac(a2-6)Gal(b1-4)GlcNAc(b1-2)Man(a1-3)[GlcNAc(b1-2)Man(a1-6)]Man(b1-4)GlcNAc(b1-4)GlcNAc
# How it was run: as §1
# [47] = biological target: Neu5Ac(a2-6)Gal(b1-4)GlcNAc(b1-2)Man(a1-6)[Man(a1-3)]Man(b1-4)GlcNAc(b1-4)GlcNAc
# How it was run: as §1
# [48] = biological target: Neu5Ac(a2-6)Gal(b1-4)GlcNAc(b1-3)Gal(b1-4)GlcNAc(b1-3)GalNAc
# How it was run: as §1
# [49] = biological target: Neu5Ac(a2-6)Gal(b1-4)GlcNAc(b1-3)Gal(b1-4)[Fuc(a1-3)]GlcNAc(b1-3)Gal(b1-4)[Fuc(a1-3)]GlcNAc
# How it was run: as §1
# [50] = biological target: Neu5Ac(a2-6)GalNAc
# How it was run: as §1
# [51] = biological target: Neu5Ac(a2-6)GalNAc(b1-4)GlcNAc
# How it was run: as §1
# [52] = biological target: Neu5Ac(a2-8)Neu5Ac(a2-8)Neu5Ac(a2-3)[Gal(b1-3)GalNAc(b1-4)]Gal(b1-4)Glc
# How it was run: as §1
# [53] = biological target: Neu5Ac(a2-8)Neu5Ac(a2-8)Neu5Ac(a2-8)Neu5Ac(a2-3)[GalNAc(b1-4)]Gal(b1-4)Glc
# How it was run: as §1
# [54] = biological target: Neu5Gc(a2-6)GalNAc
# How it was run: as §1
binder,measurement,setting,value
Clrb (Mus musculus) (protein) ITGATKTEQIPVNKTYAACPQNWIGVENKCFYFSEYPSNWTFAQAFCMAQEAQLARFDNQDELNFLMRYKANFDSWIGLHRESSEHPWKWTDNTEYNNTIPIRGEERFAYLNNNGISSTRIYSLRMWICSKLNSYSLHCQTPFFPSGTKHHHHHHHHG,glycan array binding signal (z-score),[1],-0.359
same,glycan array binding signal (z-score),[2],-0.293
same,glycan array binding signal (z-score),[3],-0.417
same,glycan array binding signal (z-score),[4],-0.215
same,glycan array binding signal (z-score),[5],-0.299
same,glycan array binding signal (z-score),[6],-0.294
same,glycan array binding signal (z-score),[7],-0.505
same,glycan array binding signal (z-score),[8],-0.176
same,glycan array binding signal (z-score),[9],-0.249
same,glycan array binding signal (z-score),[10],-0.431
same,glycan array binding signal (z-score),[11],-0.303
same,glycan array binding signal (z-score),[12],-0.404
same,glycan array binding signal (z-score),[13],-0.186
same,glycan array binding signal (z-score),[14],-0.146
same,glycan array binding signal (z-score),[15],-0.355
same,glycan array binding signal (z-score),[16],-0.157
same,glycan array binding signal (z-score),[17],-0.386
same,glycan array binding signal (z-score),[18],5.13
same,glycan array binding signal (z-score),[19],-0.099
same,glycan array binding signal (z-score),[20],-0.31
same,glycan array binding signal (z-score),[21],-0.101
same,glycan array binding signal (z-score),[22],-0.357
same,glycan array binding signal (z-score),[23],-0.541
same,glycan array binding signal (z-score),[24],-0.023
same,glycan array binding signal (z-score),[25],4.64
same,glycan array binding signal (z-score),[26],4.38
same,glycan array binding signal (z-score),[27],-0.498
same,glycan array binding signal (z-score),[28],5.77
same,glycan array binding signal (z-score),[29],3.81
same,glycan array binding signal (z-score),[30],4.2
same,glycan array binding signal (z-score),[31],5.29
same,glycan array binding signal (z-score),[32],4.51
same,glycan array binding signal (z-score),[33],4.02
same,glycan array binding signal (z-score),[34],0.54
same,glycan array binding signal (z-score),[35],-0.377
same,glycan array binding signal (z-score),[36],7.67
same,glycan array binding signal (z-score),[37],1.87
same,glycan array binding signal (z-score),[38],-0.297
same,glycan array binding signal (z-score),[39],-0.359
same,glycan array binding signal (z-score),[40],-0.226
same,glycan array binding signal (z-score),[41],-0.383
same,glycan array binding signal (z-score),[42],-0.44
same,glycan array binding signal (z-score),[43],-0.392
same,glycan array binding signal (z-score),[44],-0.205
same,glycan array binding signal (z-score),[45],-0.365
same,glycan array binding signal (z-score),[46],-0.472
same,glycan array binding signal (z-score),[47],-0.503
same,glycan array binding signal (z-score),[48],-0.628
same,glycan array binding signal (z-score),[49],-0.211
same,glycan array binding signal (z-score),[50],-0.508
same,glycan array binding signal (z-score),[51],4.69
same,glycan array binding signal (z-score),[52],-0.421
same,glycan array binding signal (z-score),[53],-0.449
same,glycan array binding signal (z-score),[54],-0.377
